# Measurements published in PubChem BioAssay AID504834 (National Center for Advancing Translational Sciences (NCATS), 2011).
# Hit rate of the full screen: of about 320,000 compounds, about 22,000 (6.9%) were called active. Inconclusive results (about 27%) are left out. For the sample, actives were picked, then their nearest neighbours and some compounds at random. Unmarked numbers belong to inactive results. Calls come from the whole dose curve; as a rule, active = well fitted inhibition curve with a large enough effect; inconclusive = small, poorly fitted or top-dose-only effect, or another doubt; inactive = no such curve, though single readings can be large or run the other way.
# Experiment: Primary qHTS for delayed death inhibitors of the malarial parasite plastid, 96 hour incubation
# Conditions: P. falciparum luciferase reporter growth; series mostly up to 28.7 µM; activity change, negative = inhibition: at the top concentration
# From the text: The goal of this screen is to discover new antimalarial compounds that act by inhibiting the development of the apicoplast in the malarial parasite Plasmodium falciparum. The biochemical processes that make this organelle essential for erythrocytic stage parasites are not well understood. However, antibiotics such as azithromycin and tetracycline, which target the apicoplast translational machinery, have a potent antimalarial effect.
# We have developed a cell-based assay that measures parasite growth based on the expression of an integrated copy of a firefly luciferase reporter. To detect small molecules that cause this "delayed death" phenotype, erythrocytes infected with the luciferase-expressing parasites were incubated with compounds for either one or two generations, corresponding to 48 and 96 hours, respectively. Compounds that inhibit parasite growth in the second generation, but not the first, should be enriched in antimalarials that target the apicoplast. Growth inhibition is detected by a decrease in luciferase activity.
# Assay Provider: David Fidock and Eric Ekland, Columbia University
# Keywords: NIH Roadmap, MLPCN, MLI, MLSMR, qHTS, NCGC, qHTS, malaria, luciferase, viability
# Four microliters of infected erythrocytes (2% hematocrit, 0.05% parasitemia final concentration) in culture medium were dispensed and the plates incubated for 96 hours at 37 C in 5% CO2. Two microliters of luciferase detection reagent was added and luminescence was detected by a ViewLux (PerkinElmer) reader.
# % is set by controls: 0 for no effect and ±100 for the full control effect; potency is the fitted concentration of half-maximal effect.
SMILES,"activity change, negative = inhibition",Potency
C[C@@H](O)c1nc2ccccc2n1N,-9.87%,
O=C1/C(=C/c2ccc3c(c2)OCO3)Oc2cc(OCC(=O)N3CC(O)C[C@H]3C(=O)O)ccc21 (stereo partly specified),13.5%,
CCn1nnnc1SCC(=O)Nc1ccc(N(C)C)cc1,-5.23%,
COc1cc(C2C(C(=O)Nc3ccccc3OC)=C(C)Nc3ncnn32)ccc1O (stereo unspecified),-6.58%,
CCCn1nnnc1NCc1ccc(CC)cc1,-6.67%,
Cc1cccc(-c2oc3ccc(-c4ccc5c(c4)OCO5)cc3c2C#Cc2cncn2C)c1,,1.17 µM (active)
COc1ccc(-c2nnc(NC(=O)CS(=O)(=O)c3ccc(Cl)cc3)o2)c(OC)c1,,8.28 µM (active)
COc1ccc(C)cc1Nc1n[n+](-c2ccccc2)c(-c2cccc(Cl)c2Cl)s1,,13.1 µM (active)
CC1CCc2c(sc3nc4n(c(=O)c23)CCS4)C1 (stereo unspecified),-29.8%,
CC(=O)c1c(N2CCOCC2)nc(=S)n(-c2cc(C)ccc2C)c1C,0.824%,
O=C(COC(=O)Cc1ccccc1F)NCCc1ccccc1,12.9%,
O=C(NCCS(=O)(=O)c1ccc(Br)cc1)c1ccccc1Cl,25.8%,
CCC(=O)Nc1nnc(S(=O)(=O)N2CCCc3ccccc32)s1,0.177%,
COc1ccc(S(=O)(=O)N2CCOCC2)cc1C(=O)NC1CCCCC1,,4.65 µM (active)
C=CC[n+]1c(-c2ccc(C)cc2)csc1NNC(=O)Nc1ccccc1,,7.38 µM (active)
COC(=O)c1c(NC(=O)COc2ccc(Cl)cc2Cl)sc2c1CC(C)(C)NC2(C)C,,6.57 µM (active)
COc1ccc(C2CC(c3cccs3)=NN2c2ccc(F)cc2)cc1OC (stereo unspecified),0%,
O=C(Cc1ccccc1Cl)N1CCN(c2ccccn2)CC1,1.61%,
Cc1ccn(CCC(=O)N2c3ccccc3CC2C)n1 (stereo unspecified),8.75%,
Cc1ccc(C(=O)N/C(=C/c2ccc(-c3cccc([N+](=O)[O-])c3)o2)C(=O)NCCCN(C)C)cc1,28.7%,
CC(OC(=O)/C=C/c1ccccc1)C(=O)NC1CCCCC1C (stereo unspecified),-13.5%,
O=C(NCCS(=O)(=O)NCc1ccc(F)cc1)c1ccccc1,0.0784%,

SMILES,"activity change, negative = inhibition",Potency
COC(=O)c1ccc(NC(=O)CSc2nc(N)c(NC(=O)c3ccc(Br)o3)c(=O)[nH]2)cc1,-3.36%,
O=C(CNC(=O)c1cccnc1)N/N=C/c1cccnc1,32.2%,
O=C(O)CCCCCCCCc1cn(CN2C(=O)c3ccccc3C2=O)nn1,91.8%,
O=C(/C=C\c1cn(-c2ccccc2)nc1-c1cccs1)N1CCOCC1,,10.4 µM (active)
COc1cc(NC(=S)N2CCCC(C)C2)c(OC)cc1Cl (stereo unspecified),3.26%,
COc1ccc(-c2csc(NC(=O)COC(=O)Cc3ccc(Cl)cc3Cl)n2)cc1,277%,
Oc1c(C=Nc2cccc3nsnc23)ccc2ccccc12,0%,
O=C(CC(c1ccccc1)c1ccccc1)NCC(O)c1ccc([N+](=O)[O-])cc1 (stereo unspecified),-27.2%,
CN1/C(=C\C(=O)c2cccnc2Cl)C(C)(C)c2ccccc21,-19.4%,
CCOC(=O)CN(C)S(=O)(=O)c1ccc(-c2cc(C(=O)OC)sc2C(F)(F)F)cc1,9.24%,
Cc1ccccc1NC(=O)NCC1CCN(Cc2cccc(Cl)c2)CC1,27.4%,
Cc1ccc(OCCC(=O)OCC(=O)N2c3ccccc3NC(=O)C2(C)C)cc1,-1.08%,
O=C(COc1ccc2c3c(c(=O)oc2c1)CCC3)NC1CCCCC1,0%,
CCOc1ccc(S(=O)(=O)NCCC(=O)NCC2CCCO2)cc1 (stereo unspecified),24%,
O=C(Nc1cccc2ccccc12)N1CCC2(CC1)OCCO2,-27.2%,
COc1nc(N(C)C)nc(N2CC(=O)N(CCNS(=O)(=O)c3ccc(C)cc3)C2=N)n1,,2.33 µM (active)
COc1ccc(C(=O)C2CCCN(C(=O)c3cnsn3)C2)c(C)c1 (stereo unspecified),12.8%,
CC(C)CC(O)C1CCN(C(=O)CCc2nnc(-c3ccc4c(c3)OCO4)o2)CC1 (stereo unspecified),26.7%,
COC(=O)c1c(C)[nH]c(C(=O)NCCc2ccc(S(N)(=O)=O)cc2)c1C,10.3%,
CS(=O)(=O)N1CCN(c2ccc(C(=O)NC3C4CC5CC(C4)CC3C5)cc2[N+](=O)[O-])CC1 (stereo unspecified),,9.28 µM (active)
CN1CCN(Cc2nc3c(c(=O)n(C)c(=O)n3C)n2Cc2cccc3ccccc23)CC1,2.21% [at 5.75 µM],
CCOc1ccccc1C(=O)NCc1ccco1,9%,

SMILES,"activity change, negative = inhibition",Potency
COc1ccc2[nH]c(C(=O)N/N=C/c3cc(OC)c(OC)c(OC)c3)cc2c1,,5.86 µM (active)
O=[N+]([O-])c1ccc2c(c1)C(O)n1nc(-c3ccccc3)nc1S2 (stereo unspecified),1.28%,
C[C@H](NC(=O)[C@@H]1Cc2ccccc2CN1C(=O)OC(C)(C)C)C(=O)NC1CCCC1,-19.6%,
CCOc1ccc(NC(=S)N2CCCCCC2)cc1,-20%,
CC(OC(=O)CCC(=O)c1ccccc1)C(=O)Nc1ccc(F)cc1 (stereo unspecified),4.68%,
Cc1cnc(C(=O)Oc2cccc(Cl)c2Cl)cn1,34.7%,
C=CCN1C(=O)C2(OCCCO2)c2cccc(Cl)c21,-23.1%,
Cc1ccc(O)c(/C=N/NC(=O)COc2ccc3c(C)cc(=O)oc3c2)c1,,10.4 µM (active)
CNC(=O)c1[nH]cnc1C(=O)N[C@@H](CC(C)C)C(=O)OC(C)(C)C,0.082%,
COCCCNC(=O)CN1C(=O)CSc2ccc(S(=O)(=O)N3CCOCC3)cc21,6.67%,
CCn1c(SCc2ccc(C)cc2)nnc1-c1nn(-c2ccccc2)ccc1=O,,7.38 µM (active)
Cc1cc(C)nc(SCc2ccccc2C#N)n1,103%,
O=C1CCCCC(=O)c2ccccc2N1,279%,
Cc1ccc(-n2nc(C)c(C(=O)O)c2-n2cccc2)cc1,17.1%,
COc1ccccc1NC(=O)COC(=O)COc1ccccc1F,2.96%,
Cc1nn2c(NCCN(C)C)c3c(nc2c1-c1ccccc1)CCC3,,11.7 µM (active)
CC(=O)O[C@H]1c2ccccc2-c2ccccc2[C@@H]1OC(C)=O,-23.2%,
Cc1ccc(CN2CC(C(=O)NNC(=O)Cn3ccc(C(F)(F)F)n3)CC2=O)cc1 (stereo unspecified),-27.3%,
COc1ccc(CCNS(=O)(=O)c2ccc(C(=O)NCc3ccco3)cc2)cc1OC,11.4% [at 5.75 µM],
O=C(Nc1nnc(C2=COCCO2)o1)c1ccc([N+](=O)[O-])s1,,11.7 µM (active)
C=CCn1c(SCc2c(C)noc2C)nc2sc3c(c2c1=O)CCC(C)C3 (stereo unspecified),-1.1% [at 5.75 µM],
Cc1c(C(N)=O)sc2ncn(CCOc3ccccc3)c(=O)c12,19.2%,
